Measured values published in PubChem BioAssay (NCI).
Compounds without any hit were thinned out: in the full panel of roughly 79,000, 15% have a hit. Unmarked numbers belong to inactive results. Activity calls are given as the source filed them. Cut-off read from the data, not from the text of the source: active = growth inhibition above about 70%; inactive = the rest.

How the values were obtained:
[1] = NCI Yeast Anticancer Drug Screen. Data for the rad52 strain (AID 147);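 note: 0% = growth of vehicle-treated control cultures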; conditions: S. cerevisiae rad52 mutant growth inhibition, active compounds read high
Procedure, shortened: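 Compounds are applied to a genetically defined yeast strain lacking normal DNA damage repair, and inhibition of growth is expressed relative to cultures given vehicle only.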

[2] = NCI Yeast Anticancer Drug Screen. Data for the wt1 strain (AID 149);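 note: 0% = growth of vehicle-treated wt1 cultures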; conditions: S. cerevisiae wt1 strain (SPY 50644) growth inhibition, active compounds read high
Procedure, shortened: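 The wt1 strain was treated with compounds, and growth was compared with vehicle-treated cultures to give inhibition.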

[3] = NCI Yeast Anticancer Drug Screen. Data for the rad50EPP+ strain (AID 151);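 note: 0% = growth of vehicle-treated control cultures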; conditions: S. cerevisiae rad50 mutant strain, active compounds read high
Procedure, shortened: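 Compounds were applied to the rad50EPP+ yeast strain, which bears a defined DNA repair alteration, and growth inhibition was determined relative to vehicle-treated cultures.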

[4] = NCI Yeast Anticancer Drug Screen. Data for the mgt1 strain (AID 153); conditions: S. cerevisiae mgt1 mutant growth inhibition, active compounds read high
Procedure, shortened: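 Strain: mgt1 yeast, one of a set carrying defined DNA damage repair or cell cycle control alterations. Compound-treated growth compared with vehicle.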

[5] = NCI Yeast Anticancer Drug Screen. Data for the rad50 strain (AID 155);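 note: 0% = growth of vehicle-only cultures of the same strain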; conditions: S. cerevisiae rad50 strain growth inhibition, active compounds read high
Procedure, shortened: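 Cells are treated with compound, grown, and their growth is then scored against vehicle-only cultures of the same repair-deficient yeast strain.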

[6] = NCI Yeast Anticancer Drug Screen. Data for the mec2-1 strain (AID 157); conditions: S. cerevisiae mec2-1 strain, active compounds read high
Procedure, shortened: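 Strain: mec2-1 (DNA repair/cell cycle alteration). Compound exposure, then growth measured; inhibition expressed relative to vehicle.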

[7] = NCI Yeast Anticancer Drug Screen. Data for the rad14 strain (AID 159);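 note: 0% = growth of vehicle-treated control cultures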; conditions: S. cerevisiae rad14 strain growth inhibition, active compounds read high
Procedure, shortened: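 Readout: yeast growth inhibition, referenced to vehicle-only cultures. Strain bears a defined alteration in DNA damage repair.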

[8] = NCI Yeast Anticancer Drug Screen. Data for the sgs1 mgt1 strain (AID 161);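 note: 0% = growth of cultures given vehicle only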; conditions: S. cerevisiae sgs1 mgt1 strain, active compounds read high
Procedure, shortened: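 Read-out: growth inhibition vs vehicle controls. Cells: mutant yeast strain deficient in DNA damage repair.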

[9] = NCI Yeast Anticancer Drug Screen. Data for the CLN2oe strain (AID 163);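 note: 0% = growth of vehicle-only control cultures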; conditions: S. cerevisiae CLN2oe strain, active compounds read high
Procedure, shortened: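 Growth of a genetically modified yeast strain is measured after compound exposure and compared with cultures given vehicle alone.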

[10] = NCI Yeast Anticancer Drug Screen. Data for the cln2 rad14 strain (AID 165);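 note: 0% = growth equal to vehicle treated cultures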; conditions: S. cerevisiae cln2 rad14 strain, active compounds read high
Procedure, shortened: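 Compounds are applied to the cln2 rad14 yeast strain, and growth is then compared with that of vehicle-treated cultures to give inhibition.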

[11] = NCI Yeast Anticancer Drug Screen. Data for the bub3 strain (AID 167); conditions: S. cerevisiae bub3 mutant strain, active compounds read high
Procedure, shortened: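 Part of a panel of yeast mutants defective in DNA damage repair or cell cycle regulation. Each strain is grown with compound, and inhibition is calculated relative to solvent-treated cultures.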

[12] = NCI Yeast Anticancer Drug Screen. Data for the wt2 strain (AID 169);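 note: 0% = growth of vehicle-treated yeast cultures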; conditions: S. cerevisiae wt2 strain growth inhibition, active compounds read high
Procedure, shortened: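 This strain belongs to a panel of yeast strains with defined genetic alterations in DNA damage repair or cell cycle control. Compounds are applied, and growth inhibition is measured against vehicle-treated cultures.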

[13] = NCI Yeast Anticancer Drug Screen. Data for the mlh1 strain (AID 171);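 note: 0% = growth of vehicle-treated control cultures of the same strain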; conditions: S. cerevisiae mlh1 strain growth inhibition, active compounds read high
Procedure, shortened: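 Growth of the mutant yeast strain after compound exposure, expressed as inhibition relative to vehicle-only controls.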

[14] = NCI Yeast Anticancer Drug Screen. Data for the sgs1 strain (AID 173);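 note: 0% = growth of vehicle-only control cultures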; conditions: S. cerevisiae sgs1 mutant, active compounds read high
Procedure, shortened: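 Growth of a yeast strain bearing a defined genetic alteration is measured after compound treatment. Inhibition is expressed relative to vehicle-only controls.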

[15] = NCI Yeast Anticancer Drug Screen. Data for the mlh1 rad18 strain (AID 175); conditions: S. cerevisiae mlh1 rad18 strain growth inhibition, active compounds read high
Procedure, shortened: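 Read-out is yeast growth inhibition, calculated against vehicle-only controls. The compound was applied to a strain engineered with DNA damage repair alterations.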

[16] = NCI Yeast Anticancer Drug Screen. Data for the rad18 strain (AID 177); conditions: S. cerevisiae rad18 mutant growth inhibition, active compounds read high
Procedure, shortened: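 Growth of the mutant yeast strain after compound exposure, normalised to vehicle-only cultures.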

[17] = at 5.0 µM (retest, dose inferred, filed as 0.5)
[18] = at 50.0 µM (retest, dose inferred, filed as 5.0)

NC(=S)N/N=C\c1nccc2ccccc12
growth inhibition ([1]; at 1.2 µM): -10% | growth inhibition ([1]; at 3.7 µM): -3% | growth inhibition ([1]; at 11.0 µM): 40% | growth inhibition ([1]; at 33.0 µM): 95% (active) | growth inhibition ([1]; at 100.0 µM): 99% (active) | growth inhibition ([2]; at 1.2 µM): -6% | growth inhibition ([2]; at 3.7 µM): -7% | growth inhibition ([2]; at 11.0 µM): 16% | growth inhibition ([2]; at 33.0 µM): 76% (active) | growth inhibition ([2]; at 100.0 µM): 99% (active) | growth inhibition ([3]; at 1.2 µM): 1% | growth inhibition ([3]; at 3.7 µM): -1% | growth inhibition ([3]; at 11.0 µM): -16% | growth inhibition ([3]; at 33.0 µM): 27% | growth inhibition ([3]; at 100.0 µM): 97% (active) | growth inhibition ([4]; at 1.2 µM): -2% | growth inhibition ([4]; at 3.7 µM): -6% | growth inhibition ([4]; at 11.0 µM): 21% | growth inhibition ([4]; at 33.0 µM): 97% (active) | growth inhibition ([4]; at 100.0 µM): 99% (active) | growth inhibition ([5]; at 1.2 µM): -5% | growth inhibition ([5]; at 3.7 µM): -3% | growth inhibition [5, 17]: -151% | growth inhibition ([5]; at 11.0 µM): 46% | growth inhibition ([5]; at 33.0 µM): 97% (active) | growth inhibition [5, 18]: 96% (active) | growth inhibition ([5]; at 50.0 µM): 99% (active) | growth inhibition ([5]; at 100.0 µM): 97% (active) | growth inhibition ([6]; at 1.2 µM): 4% | growth inhibition ([6]; at 3.7 µM): 46% | growth inhibition [6, 17]: 50% | growth inhibition ([6]; at 11.0 µM): 97% (active) | growth inhibition ([6]; at 33.0 µM): 99% (active) | growth inhibition [6, 18]: 98% (active) | growth inhibition ([6]; at 50.0 µM): 99.5% (active) | growth inhibition ([6]; at 100.0 µM): 99% (active) | growth inhibition ([7]; at 1.2 µM): -3% | growth inhibition ([7]; at 3.7 µM): 4% | growth inhibition ([7]; at 11.0 µM): 51% | growth inhibition ([7]; at 33.0 µM): 98% (active) | growth inhibition ([7]; at 100.0 µM): 99% (active) | growth inhibition [8, 17]: -64% | growth inhibition [8, 18]: 98% (active) | growth inhibition ([8]; at 50.0 µM): 99% (active) | growth inhibition ([9]; at 1.2 µM): 0% | growth inhibition ([9]; at 3.7 µM): -11% | growth inhibition ([9]; at 11.0 µM): 35% | growth inhibition ([9]; at 33.0 µM): 96% (active) | growth inhibition ([9]; at 100.0 µM): 99% (active) | growth inhibition [10, 17]: -99% | growth inhibition [10, 18]: 97% (active) | growth inhibition ([10]; at 50.0 µM): 97.5% (active) | growth inhibition ([11]; at 1.2 µM): -9% | growth inhibition ([11]; at 3.7 µM): -15% | growth inhibition [11, 17]: -107% | growth inhibition ([11]; at 11.0 µM): 26% | growth inhibition ([11]; at 33.0 µM): 96% (active) | growth inhibition [11, 18]: 97% (active) | growth inhibition ([11]; at 50.0 µM): 99.2% (active) | growth inhibition ([11]; at 100.0 µM): 97% (active) | growth inhibition ([12]; at 1.2 µM): -5% | growth inhibition ([12]; at 3.7 µM): -4% | growth inhibition ([12]; at 11.0 µM): 14% | growth inhibition ([12]; at 33.0 µM): 97% (active) | growth inhibition ([12]; at 100.0 µM): 99% (active) | growth inhibition ([13]; at 1.2 µM): 3% | growth inhibition ([13]; at 3.7 µM): -9% | growth inhibition ([13]; at 11.0 µM): 34% | growth inhibition ([13]; at 33.0 µM): 97% (active) | growth inhibition ([13]; at 100.0 µM): 99% (active) | growth inhibition ([14]; at 1.2 µM): -3% | growth inhibition ([14]; at 3.7 µM): 6% | growth inhibition ([14]; at 11.0 µM): 50% | growth inhibition ([14]; at 33.0 µM): 99% (active) | growth inhibition ([14]; at 100.0 µM): 99% (active) | growth inhibition [15, 17]: -135% | growth inhibition [15, 18]: 96% (active) | growth inhibition ([15]; at 50.0 µM): 98.4% (active) | growth inhibition ([16]; at 1.2 µM): -1% | growth inhibition ([16]; at 3.7 µM): 3% | growth inhibition ([16]; at 11.0 µM): 39% | growth inhibition ([16]; at 33.0 µM): 97% (active) | growth inhibition ([16]; at 100.0 µM): 99% (active)
